According to PubChem BioAssay (Tox21):
Inconclusive results are not listed. A call without a number means that no potency is given here. Activity calls are given as the source filed them. Calls follow the shape of the dose curve; as a rule, active = well fitted cell-killing curve with a large enough effect in the repeat runs; inconclusive = weak or mixed curves; inactive = flat fitted curve, though single readings scatter.

Experiment: qHTS assay to identify small molecule antagonists of the estrogen related receptor (ERR) signaling pathway - cell viability counter screen (AID 1224818);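 also: viability measured after 17.5 h of compound exposure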
Details: ERR reporter cell line viability counter screen; series mostly up to 46.1 µM
In short: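 ERR cells, 2,000/well; 6 h settle at 37 C/5% CO2; compound pin transfer (DMSO); 17.5 h at 37 C; CellTiter-Fluor, 30 min, fluorescence read.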

Structure (SMILES) | Potency
COC(=O)[C@H](NC(=O)c1cc(-c2ccccc2)nc2ccccc12)c1ccccc1 | inactive
CSC(N)=NCCC[C@H](N)C(=O)O | inactive
O=C(OCCN1CCOCC1)C1(c2ccccc2)CCCCC1 | inactive
O=c1[nH]ccc2c(O)cccc12 | inactive
NS(=O)(=O)c1cccc2c1c([N+](=O)[O-])cc1nc(O)c(O)nc12 | inactive
NC1(C(=O)O)CCCCC1 | inactive
O=C1OC(=O)C2C3CCC(O3)C12 (stereo not given) | inactive
O=C(O)C1CCCN(CCC=C(c2ccccc2)c2ccccc2)C1 (stereo not given) | inactive
O=C(O)c1ccccc1Nc1cccc(OCc2ccc3ccccc3n2)c1 | inactive
O=C(c1ccc(OCCCc2cnc[nH]2)cc1)C1CC1 | inactive
N.N.N.N.N.N.N.N.N.N.N.N.N.N.O.O.[Cl-].[Cl-].[Cl-].[Cl-].[Cl-].[Cl-].[Ru+4].[Ru+5].[Ru+5] | inactive
CCCCCCCCCCCCCCC[C@H](O)[C@H](N)CO | inactive
NCC(O)(CS(=O)(=O)O)c1ccc(Cl)cc1 (stereo not given) | inactive
C[C@@H](N)C1CCC(C(=O)Nc2ccncc2)CC1 (stereo not given in full) | inactive
CC(=O)N[C@@H](Cc1c[nH]c2ccccc12)C(=O)OCc1cc(C(F)(F)F)cc(C(F)(F)F)c1 | inactive
O=S(=O)(c1cccc2c(I)cccc12)N1CCCNCC1 | inactive
Clc1ccc2c(N3CCN(CCCN4CCN(c5ccnc6cc(Cl)ccc56)CC4)CC3)ccnc2c1 | inactive
COC(=O)C(N)Cc1ccc(Cl)cc1 (stereo not given) | inactive
O=[N+]([O-])c1cccc2cn[nH]c12 | inactive
NC(N)=NC(N)=Nc1cccc(Cl)c1 | inactive

Structure (SMILES) | Potency
NOCC(=O)O | inactive
C=C[C@H]1CN2CC[C@@H]1C[C@H]2[C@H](O)c1ccnc2ccc(OC)cc12 | inactive
CCC1(O)CC2CN(CCc3c([nH]c4ccccc34)[C@@](C(=O)OC)(c3cc4c(cc3OC)N(C=O)C3[C@]45CCN4CC=C[C@@](CC)([C@@H](OC(C)=O)[C@]3(O)C(=O)OC)[C@H]45)C2)C1 (stereo not given in full) | inactive
CC(=O)N[C@H](C(=O)O)C(C)(C)SN=O | inactive
O=C1NC(=O)/C(=C/c2ccc(-c3ccc(F)cc3O)o2)S1 | inactive
CC(=O)SCC[N+](C)(C)C | inactive
CN(C)C(=O)/N=N/C(=O)N(C)C | inactive
CC(C)Cc1ccc([C@H](C)C(=O)O)cc1 | inactive
COc1cc2c(cc1OC)C1CC(=O)C(CC(C)C)CN1CC2 (stereo not given) | inactive
N#Cc1cc2nc(O)c(O)nc2cc1[N+](=O)[O-] | inactive
O=c1cc(-c2ccccc2)oc2c(O)c(O)ccc12 | inactive
NCC(O)c1ccc(O)c(O)c1 (stereo not given) | inactive
Nc1nc(Cl)nc2c1ncn2[C@@H]1O[C@H](COP(=O)(O)OP(=O)(O)OP(=O)(O)O)C(O)[C@H]1O (stereo not given in full) | inactive
CC(C)(C)c1onc(OCP(=O)(O)O)c1CC(N)C(=O)O (stereo not given) | inactive
CC(=O)NNC(=O)N1Cc2ccccc2Oc2ccc(Cl)cc21 | inactive
COc1ccc(NC(=O)c2ccc(-c3ccc(-c4noc(C)n4)cc3C)cc2)cc1N1CCN(C)CC1 | inactive
N#C/C(=C\c1ccc(O)c(O)c1)C(=O)NCCCNC(=O)/C(C#N)=C/c1ccc(O)c(O)c1 | inactive
CN1CC(O)C(O)C(O)C1CO (stereo not given) | inactive
CCCCS(=N)(=O)CCC(N)C(=O)O (stereo not given) | inactive
O=C(O)CCC/C=C\C[C@@H]1[C@@H](/C=C/[C@H](O)C2Cc3ccccc3C2)[C@@H](F)C[C@@H]1O | inactive
